697 NFkB inh = inhibitors of the PMA/ionomycin-induced NF-kB reporter in 697 B cells | AID 435022 | actives 0.33% (n = 330,000) | 697 B-cell NF-kB luciferase reporter, 16 h | inhibition, % at 4 µM; in the data active means inhibition above about 35%
Mdm2-MdmX inh = human Mdm2/MdmX binding inhibition; O15151+Q00987; AID 485346; actives 3% (n = 330,000); SaOS-2 split-luciferase Mdm2/MdmX complementation, luminescence; inhibition, % at 8 µM;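 active means inhibition of at least 50% at 8 µM in the primary screen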
Beta apoptosis = blocks beta cell apoptosis; INS-1E cytokine-induced death, ATP luminescence, 48 h; percent of positive-control rescue, neutral wells zero; protection from apoptosis, % (no concentration beside the values); actives 0.8% (n = 300,000); AID 435005;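 active means Every replicate reaches about 75%, or at least half do and their mean reaches it too, limit read from the data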;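 further: 0% = cytokine-treated negative control wells and 100% = positive control rescue; higher means more ATP so stronger rescue from cytokine killing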
Gli-Sufu block = blocks Gli-Sufu signaling in a luciferase reporter; actives 0.74% (n = 340,000); inhibition, % at 5 µM; AID 588413; Sufu-KO-LIGHT fibroblasts, Gli luciferase reporter luminescence;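 active means inhibition above about 55%, limit read from the data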;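 further: 0% = DMSO-treated cells and 100% = wells with medium but no cells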
Jurkat NFkB inh = lowers PMA/ionomycin-induced NF-kB signal in Jurkat cells; actives 0.53% (n = 330,000); PMA/ionomycin-induced NF-kB luciferase reporter, luminescence; AID 435003; inhibition, % at 4 µM; in the data active means inhibition above about 50%
Jurkat NFkB conf = lowers PMA/ionomycin-induced NF-kB signal in Jurkat cells. shares compounds with Jurkat NFkB inh. Jurkat NF-kB luciferase, 16 h. inhibition, % at 4 µM. actives 27% (n = 2,700);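 active means inhibition reaching about 45% at 4 µM in either replicate, limit read from the data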;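 further: plate controls were PMA/ionomycin stimulated DMSO wells for no effect and unstimulated DMSO wells for full effect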
* = called active by the depositor; · = no result shown. Rows were chosen to be rich in hits. Some 4% of all compounds tested hit in one or more screens of this group.

SMILES	697 NFkB inh	Mdm2-MdmX inh	Beta apoptosis	Gli-Sufu block	Jurkat NFkB inh	Jurkat NFkB conf
NS(=O)(=O)c1ccc2nc(NC(=O)c3ccc4ncsc4c3)sc2c1	-5	-9	-2	10	-6	·
COC(=O)c1sccc1NC(=O)c1cccc(F)c1	2	-25	·	-1	4	·
CN(C(=O)COC(=O)CSc1cc(Cl)ccc1Cl)c1c(N)n(Cc2ccccc2)c(=O)[nH]c1=O	-24	-1	-6	-5	-14	·
O=C(Nc1cccc(C(=O)N2CCCc3ccccc32)c1)c1ccccc1	-4	40	·	4	18	·
CCC(C)C(NC(=O)c1ccccc1NC(=O)c1ccc(OC)cc1)C(=O)NCc1ccco1 (configuration not stated)	3	-5	5	-1	2	·
CN(CCCNC(=O)COc1cc(=O)n(C)c2ccccc12)Cc1ccccc1	8	19	2	13	-13	·
CCOC(=O)c1sc(Nc2nc(C)cc(OC)n2)nc1C	12	6	14	8	9	·
CCOc1ccc(S(=O)(=O)NCCC(=O)Nc2nnc(C)s2)cc1	11	15	0	12	7	·
c1ccc2nc(-c3ccc4c(c3)OCO4)ccc2c1	-203	-176	3	-131	-157	-84
CSc1nnnn1-c1ccc(Cl)cc1	15	23	-3	-1	6	·
COc1cccc(NC(=O)c2cc3ccccc3o/c2=N\O)c1	-129	-77	2	-94	-159	-130
O=c1c2ccccc2nc2c3ccccc3c(NCCO)nn12	-37	-9	·	-6	-45	·
O=C(c1cc(COc2cccc(C(F)(F)F)c2)on1)N1CCC(c2ccccc2)CC1	-2	30	-7	6	1	·
Cc1ccc(-c2nc3c(c(=O)c4ccccc4n3C)c(=O)n2-c2ccc(F)cc2)cc1	5	14	4	-7	-2	·
Cc1ccc(C)c(S(=O)(=O)Nc2cc(SCC(=O)O)c(O)c3ccccc23)c1	·	·	130*	9	·	·
CCOc1ccc(-n2nnnc2SCC(=O)Nc2cccc(O)c2)cc1	-51	-9	1	14	-10	·
Cc1c(-c2ccccc2)nc2ccccc2c1C(=O)OCC(=O)Nc1ncc(C(F)(F)F)cc1Cl	9	1	-5	-4	4	·
N/C(=N\OC(=O)c1ccccc1Cl)c1cccc([N+](=O)[O-])c1	-235	-84	2	-80	-172	-101
CCOC(=O)c1sc(=NC(=O)c2ccc(Cl)s2)n(C)c1C	-153	17	-3	-57	-206	-83
COc1cc(OC)c(/C=C2\C(=O)Nc3ccccc32)c(OC)c1	-10	47	7	-8	56*	54*
Cn1c(=O)cc(SCC(=O)N2CCN(Cc3ccc4c(c3)OCO4)CC2)c2ccccc21	12	23	-4	13	1	·
Cc1cccc(C(=O)Nc2sc(C)c(-c3ccccc3)c2C#N)c1	-167	-225	25	-80	-74	·
O=c1c2ccccc2oc2cc(NCCCn3ccnc3)ccc12	-218	-185	0	-71	-178	-84
C#CCOCCOCCOCCNc1nc(N2CCN(C(=O)CCCCCCCCCCNC(=O)[C@H]([C@@H](C)CC)n3cc(CCCCCN)nn3)CC2)nc(N2CCN(C(=O)CCCCCCCCCCNC(=O)[C@H]([C@@H](C)CC)n3cc(CCCCN=C(N)N)nn3)CC2)n1	-33	-20	98*	·	17	·
Nc1nc(-c2ccccc2)cc(N2CCCCC2)n1	-33	40	12	5	55*	42
SMILES	697 NFkB inh	Mdm2-MdmX inh	Beta apoptosis	Gli-Sufu block	Jurkat NFkB inh	Jurkat NFkB conf
O=C(CSc1nnc(Cn2nnc3ccccc32)o1)Nc1cccc(Cl)c1	3	-4	·	-6	0	·
Cc1ccc(Cn2c(-c3nonc3N)nc3ccccc32)cc1	4	36	10	6	33	·
CC(=NCCc1c(C)[nH]c2ccc(C)cc12)C1=C(O)CC(c2ccccc2)CC1=O (configuration not stated)	-66	49	1	2	56*	8
CCn1cnc2c(Nc3cccc(Cl)c3)nc(C#N)nc21	-108	-81	-7	-85	-131	·
CC(=O)NS(=O)(=O)c1ccc(NC(=O)c2cc3c(=O)n4ccccc4nc3s2)cc1	13	21	2	23	3	·
O=C(NNC(=O)C1CCN(c2ncccn2)CC1)c1ccc(Cl)cc1	-10	7	1	-4	8	·
CC(/C=N/NC(=O)c1n[nH]c2c1CCC2)=C\c1ccccc1	-56	11	62	-1	31	·
Clc1ccc(-c2cc(-c3nnc4n3CCCCC4)c3ccccc3n2)cc1	-4	1	100*	8	-32	·
CN1/C(=C\C(=O)Nc2cccnc2)c2ccccc2CC1(C)C	11	-17	9	33	13	·
CC(=O)Nc1ccc(-c2cc3ccccc3o2)cc1	-150	-116	3	-87	-159	-81
COc1cc(-c2nc3ccc(C)cn3c2NCc2ccccc2)ccc1SC1CCCCC1	12	49	110*	0	5	·
CCN(c1ccc(NC(=O)COC(=O)c2ccc(S(=O)(=O)N3CCCC3)cc2)cc1)C(C)C	10	3	0	-8	-3	·
O=C(COc1ccccc1Cl)Nc1ccc(Cl)cn1	-52	-218	1	-112	-153	-99
CC(C(=O)NCc1cccnc1)c1ccc([N+](=O)[O-])cc1 (configuration not stated)	0	-9	-1	-5	-5	·
Cc1cc(NCCN2CCOCC2)n2ncc(-c3ccccc3)c2n1	-139	-71	-7	-75	-179	-88
O=C(Nc1nc2ccccc2[nH]1)c1ccc(F)cc1	-169	-69	24	-47	-154	-48
COc1ccccc1-c1nc(-c2ccc(Br)o2)no1	-216	-193	·	-32	-175	-110
O=C(Nc1cccc(S(=O)(=O)NC2=NCCC2)c1)c1ccc(C(F)(F)F)cc1	4	46	-7	5	13	·
COc1ccc(-c2cn3cc(C)ccc3n2)cc1Br	-223	-238	5	-107	-178	-79
C#CCOCCOCCOCCNc1nc(N2CCOCC2)nc(N2CCN(C(=O)CCCCCCCCCCNC(=O)[C@@H]([C@H](C)CC)n3cc(CCCCCN)nn3)CC2)n1	-8	32	4	3	3	·
COc1ccc(C(=O)Nc2ccc(Cl)cc2C(=O)NCc2ccco2)cc1	-42	30	3	4	52*	4
NS(=O)(=O)c1ccc(CCNC(=O)CCc2nc3ccccc3s2)cc1	4	4	·	-18	13	·
Cc1ccccc1CNC(=O)c1ccccc1SCC(=O)NCc1ccco1	18	-2	·	-2	13	·
CSc1ccc(CN2CCN(C(=O)c3ccc([N+](=O)[O-])cc3)CC2)cc1	-27	18	4	-9	53*	32
c1ccc(Nc2nc(-c3ccccn3)cs2)cc1	-197	-159	1	-12	-131	·
CCOC(=O)c1c2c(n(-c3ccc(OC)cc3)c1C)C(=O)C(=O)c1ccccc1-2	·	·	·	10	·	·
C(=N\Nc1ccccn1)/c1ccc2c(c1)OCCO2	-213	-233	3	-118	-172	-106
O=C(C1=C[C@@H](C2CCCCC2)C[C@@H](OCc2ccc(CO)cc2)O1)N1CCN(Cc2ccc3c(c2)OCO3)CC1	5	37	24	-20	3	·

Bioassay records: PubChem, several laboratories
